Test results published in PubChem BioAssay (NCATS).
Results filed as inconclusive are left out. Where a call stands in place of a potency, no number is given. Calls of active or inactive are those of the source. Unless noted, calls come from the whole dose curve.

Biological target: Cytochrome P450 2C9 (Homo sapiens) (UniProt P11712)
Assay: Cytochrome P450 family 2 subfamily C member 9 (CYP2C9) small molecule antagonists: luciferase biochemical (cell-free) qHTS assay (AID 1645842; active = well fitted curve in the direction sought with a large enough effect in the repeat runs; an effect the other way counts as inactive or inconclusive; note: nearly all actives have a fitted effect of over 55% in size; note: potency is the fitted concentration of half-maximal effect)
Settings: P450-Glo CYP2C9 enzyme assay, luciferin luminescence; series mostly up to 57.4 µM
In short: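 P450-Glo CYP2C9 system: proluciferin substrate with enzyme in mix containing 0.4% BSA, 10 min at room temperature, then NADPH regeneration solution added and incubated 1 h at 37C. Detection reagent stopped reaction; luminescence read after 20 min as RLU.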

Chain of Cytochrome P450 2C9 (Homo sapiens) (P11712 whole entry, looked up): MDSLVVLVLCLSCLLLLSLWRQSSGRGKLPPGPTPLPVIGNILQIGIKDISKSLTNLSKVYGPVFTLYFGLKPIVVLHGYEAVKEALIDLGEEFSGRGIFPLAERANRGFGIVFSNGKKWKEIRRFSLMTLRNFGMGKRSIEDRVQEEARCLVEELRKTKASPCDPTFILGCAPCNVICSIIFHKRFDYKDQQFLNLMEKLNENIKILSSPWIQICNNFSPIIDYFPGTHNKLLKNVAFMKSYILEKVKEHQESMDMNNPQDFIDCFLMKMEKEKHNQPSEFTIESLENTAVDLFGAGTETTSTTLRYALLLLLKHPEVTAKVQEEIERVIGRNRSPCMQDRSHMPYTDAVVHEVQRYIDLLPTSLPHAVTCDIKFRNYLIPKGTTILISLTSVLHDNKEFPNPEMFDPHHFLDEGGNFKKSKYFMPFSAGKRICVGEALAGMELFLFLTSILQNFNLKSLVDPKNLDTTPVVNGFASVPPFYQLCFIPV

Structure (SMILES) | Potency
[N-]=[N+]=CC(=O)OC[C@H](N)C(=O)O | inactive
CCCN(CCC)C(=O)Cc1c(-c2ccc(Cl)cc2)nc2ccc(Cl)cn12 | 12.3 µM (active)
NC(=O)CS(=O)C(c1ccccc1)c1ccccc1 (stereo unspecified) | inactive

Tested on: not listed separately
Assay: Cytotoxicity counterscreen for inhibitors of SARS-CoV-2 cell entry (AID 1645845); note: nearly all actives have a fitted effect of over 50% in size
Settings: cell viability (SARS-CoV-2 entry assay cells); series mostly up to 57.1 µM
In short: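 After a 15 min room-temperature ATPLite 1step step, luminescence reflected ATP remaining in HEK293-ACE2 cells exposed to compound for 1 h plus 48 h at 37 C, with percent activity set by cell and no-cell controls.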

Structure (SMILES) | Potency | outcome
O=C(O)c1cc(N=Nc2ccc(O)c(C(=O)O)c2)ccc1O | inactive | 
CCOC(=O)NNc1ccc(N(CC)CC(C)O)nn1 (stereo unspecified) | inactive | 
O=C(Cn1ccnc1[N+](=O)[O-])NCc1ccccc1 | inactive | 
O=C(O[C@H]1CN2CCC1CC2)N1CCc2ccccc2[C@@H]1c1ccccc1 | inactive | 
Cc1ccc(C(=O)C(C)CN2CCCCC2)cc1 (stereo unspecified) | inactive | 
CC(CSC(=O)c1ccccc1)C(=O)N1C[C@@H](Sc2ccccc2)C[C@H]1C(=O)O (stereo partly specified) | inactive | 
CN(c1nccc(=O)[nH]1)C1CCN(c2nc3ccccc3n2Cc2ccc(F)cc2)CC1 | inactive | 
COc1ccc(O)cc1 | inactive | 
Cc1c(C(=O)O)c(O)cc2c1C(=O)c1c(O)c([C@@H]3O[C@H](CO)[C@@H](O)[C@H](O)[C@H]3O)c(O)c(O)c1C2=O | inactive | 
CN(CC1(C)CCCO1)S(=O)(=O)c1ccc(Cl)c(S(N)(=O)=O)c1 (stereo unspecified) | inactive | 
CCOC(=O)C1=C(COCCN)NC(C)=C(C(=O)OC)C1c1ccccc1Cl (stereo unspecified) | inactive | 
OC[C@H]1O[C@@H](Oc2ccc(O)cc2)[C@H](O)[C@@H](O)[C@@H]1O | inactive | 
Oc1ccc(OCc2ccccc2)cc1 | inactive | 
CCC[C@@]1(CCc2ccccc2)CC(O)=C([C@H](CC)c2cccc(NS(=O)(=O)c3ccc(C(F)(F)F)cn3)c2)C(=O)O1 | inactive | 
CNNCc1ccc(C(=O)NC(C)C)cc1 | inactive | 
Nc1nc(Cl)nc2c1ncn2[C@H]1C[C@H](O)[C@@H](CO)O1 | inactive | 
CCOc1ccc(NS(=O)(=O)c2ccc(N)cc2)nn1 | inactive | 
NC(CO)(CO)CO | inactive | 

Structure (SMILES) | Potency | outcome
CC(=O)CC(c1ccc([N+](=O)[O-])cc1)c1c(O)c2ccccc2oc1=O (stereo unspecified) | inactive | 
C=CCN1CCc2nc(N)sc2CC1 | inactive | 
CCCCCCCN(CC)CCCC(O)c1ccc(NS(C)(=O)=O)cc1 (stereo unspecified) | inactive | 
Nc1ccc(S(=O)(=O)NC(=O)c2ccccc2)cc1 | inactive | 
O=C1[O][Bi][O]c2ccccc21 |  | inactive [at 0.702 µM]
CC(=O)Nc1ccc(CC(=O)O)cc1 | inactive | 
c1ccc2sc(SN3CCOCC3)nc2c1 | inactive | 
CCN[C@H]1CN(CCCOC)S(=O)(=O)c2sc(S(N)(=O)=O)cc21 | inactive | 
CSCC[C@H](NC(=O)[C@H](Cc1ccc(OS(=O)(=O)O)cc1)NC(=O)[C@@H](N)CC(=O)O)C(=O)NCC(=O)N[C@@H](Cc1c[nH]c2ccccc12)C(=O)N[C@@H](CCSC)C(=O)N[C@@H](CC(=O)O)C(=O)N[C@@H](Cc1ccccc1)C(N)=O | inactive | 
Nc1c(I)cc(I)c(C(=O)N(CCC(=O)O)c2ccccc2)c1I | inactive | 
CC(=O)N=c1sc(S(N)(=O)=O)nn1C | inactive | 
C=C1[C@H](CO)[C@@H](O)C[C@@H]1n1cnc2c(=O)[nH]c(N)nc21 | inactive | 
NS(=O)(=O)c1cc(C(=O)NN2C[C@H]3[C@H]4CCC(C4)[C@H]3C2)ccc1Cl | inactive | 
Nc1nc(/C(=C/CC(=O)O)C(=O)N[C@@H]2C(=O)N3C(C(=O)O)=CCS[C@H]23)cs1 | inactive | 
O=C(O)/C=C(\CC(=O)O)C(=O)O | inactive | 
CC1(C)S[C@@H]2[C@H](NC(=O)C(c3ccccc3)S(=O)(=O)O)C(=O)N2[C@H]1C(=O)O (stereo partly specified) | inactive | 
Cc1ccc(C(C)C)c(O)c1 | inactive | 

Tested on: not listed separately
Assay: Primary qHTS for inhibitors of nuclear receptor binding SET domain protein 2 (NSD2) in an isogenic RCH-ACV NSD2 p.E1099K mutant (9B) (AID 1645876; active = well fitted curve in the direction sought with a large enough effect; an effect the other way counts as inactive or inconclusive; note: nearly all actives have a fitted effect of over 70% in size)
Settings: RCH-ACV (leukaemia line) NSD2 E1099K (9B) viability, CellTiter-Glo, 72 h; series mostly up to 44.9 µM

Structure (SMILES) | Potency
[N-]=[N+]=CC(=O)OC[C@H](N)C(=O)O | inactive
CCCN(CCC)C(=O)Cc1c(-c2ccc(Cl)cc2)nc2ccc(Cl)cn12 | inactive
NC(=O)CS(=O)C(c1ccccc1)c1ccccc1 (stereo unspecified) | inactive
